About 2,000 (36%) of roughly 5,500 compounds were called active. Not shown: some 18% with an inconclusive outcome. Rule as the data show it: active = normalized growth mostly below about 0.91 (no sharp cut-off); inconclusive = no clear call, values can overlap the other calls; inactive = mostly above about 0.92. The list shows a part of the results.
Test: chemical genetic growth profiling, strain panel (AID 1159580);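 also: tested at 20 µM; growth read once vehicle control cultures reached saturation at 30 °C; 1 = growth at the plate median or of vehicle wells; lower values mean less growth of the strain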
Conditions: growth OD

Measured: normalized growth

CNC(=O)O/N=C(\C)SC
inactive: S. cerevisiae deletion strains, locus YJR075W, strain HOC1, active compounds read low 0.99 | S. cerevisiae deletion strains, locus YKL009W, strain mrt4, active compounds read low 1.02 | S. cerevisiae deletion strains, locus YKL068W, active compounds read low 0.986 | S. cerevisiae deletion strains, locus YKL085W, strain MDH1 (second series), active compounds read low 0.985 | S. cerevisiae deletion strains, locus YKL085W, strain MDH1, active compounds read low 0.985 | S. cerevisiae deletion strains, locus YKL160W, strain elf1, active compounds read low 1 | S. cerevisiae deletion strains, locus YKL190W, strain CNB1, active compounds read low 1 | S. cerevisiae deletion strains, locus YKR001C, strain vps1, active compounds read low 0.999 | S. cerevisiae deletion strains, locus YKR026C, strain gcn3, active compounds read low 0.999 | S. cerevisiae deletion strains, locus YKR091W, strain srl3, active compounds read low 1 | S. cerevisiae deletion strains, locus YLL001W, strain dnm1, active compounds read low 1 | S. cerevisiae deletion strains, locus YLL026W, active compounds read low 1 | S. cerevisiae deletion strains, locus YLL041C, strain sdh2, active compounds read low 0.999 | S. cerevisiae deletion strains, locus YLR027C, strain aat2, active compounds read low 0.987 | S. cerevisiae deletion strains, locus YLR039C, strain RIC1, active compounds read low 1.01 | S. cerevisiae deletion strains, locus YLR058C, strain SHM2, active compounds read low 1.01 | S. cerevisiae deletion strains, locus YLR102C, strain apc9, active compounds read low 0.99 | S. cerevisiae deletion strains, locus YLR113W, strain HOG1, active compounds read low 1.01 | S. cerevisiae deletion strains, locus YLR221C, strain rsa3, active compounds read low 1 | S. cerevisiae deletion strains, locus YLR258W, strain gsy2, active compounds read low 0.994 | S. cerevisiae deletion strains, locus YLR262C, strain YPT6 (second series), active compounds read low 1.03 | S. cerevisiae deletion strains, locus YLR262C, strain YPT6, active compounds read low 1.05 | S. cerevisiae deletion strains, locus YLR268W, strain sec22, active compounds read low 0.994 | S. cerevisiae deletion strains, locus YLR320W, strain mms22, active compounds read low 0.995 | S. cerevisiae deletion strains, locus YLR330W, strain CHS5, active compounds read low 1.01 | S. cerevisiae deletion strains, locus YLR342W, strain FKS1 (second series), active compounds read low 1.02 | S. cerevisiae deletion strains, locus YLR342W, strain FKS1, active compounds read low 0.997 | S. cerevisiae deletion strains, locus YLR357W, strain rsc2, active compounds read low 0.983 | S. cerevisiae deletion strains, locus YLR370C, strain arc18, active compounds read low 1 | S. cerevisiae deletion strains, locus YLR371W, strain rom2, active compounds read low 0.98 | S. cerevisiae deletion strains, locus YLR384C, strain iki3, active compounds read low 1 | S. cerevisiae deletion strains, locus YLR418C, strain cdc73, active compounds read low 1.01 | S. cerevisiae deletion strains, locus YML016C, strain PPZ1, active compounds read low 1.01 | S. cerevisiae deletion strains, locus YML032C, strain rad52, active compounds read low 0.981 | S. cerevisiae deletion strains, locus YML120C, strain ndi1, active compounds read low 1.01 | S. cerevisiae deletion strains, locus YML124C, strain tub3, active compounds read low 0.978 | S. cerevisiae deletion strains, locus YMR058W, strain fet3, active compounds read low 1 | S. cerevisiae deletion strains, locus YMR078C, strain ctf18, active compounds read low 0.985 | S. cerevisiae deletion strains, locus YMR125W, strain sto1, active compounds read low 0.999 | S. cerevisiae deletion strains, locus YMR129W, active compounds read low 0.999 | S. cerevisiae deletion strains, locus YMR205C, strain PFK2, active compounds read low 1.01 | S. cerevisiae deletion strains, locus YMR223W, strain ubp8, active compounds read low 0.991 | S. cerevisiae deletion strains, locus YMR231W, strain pep5, active compounds read low 0.982 | S. cerevisiae deletion strains, locus YMR263W, strain SAP30, active compounds read low 1.02 | S. cerevisiae deletion strains, locus YMR307W, strain GAS1, active compounds read low 1.02 | S. cerevisiae deletion strains, locus YNL067W, strain RPL9B, active compounds read low 1.01 | S. cerevisiae deletion strains, locus YNL071W, strain lat1, active compounds read low 1.01 | S. cerevisiae deletion strains, locus YNL128W, strain TEP1, active compounds read low 1.01 | S. cerevisiae deletion strains, locus YNL153C, strain GIM3, active compounds read low 0.996 | S. cerevisiae deletion strains, locus YNL183C, strain NPR1, active compounds read low 0.997 | S. cerevisiae deletion strains, locus YNL209W, strain ssb2, active compounds read low 0.996 | S. cerevisiae deletion strains, locus YNL233W, strain BNI4, active compounds read low 1.03 | S. cerevisiae deletion strains, locus YNL248C, strain rpa49, active compounds read low 1 | S. cerevisiae deletion strains, locus YNL250W, strain rad50, active compounds read low 0.974 | S. cerevisiae deletion strains, locus YNL271C, strain bni1, active compounds read low 0.991 | S. cerevisiae deletion strains, locus YNL298W, strain CLA4, active compounds read low 0.988 | S. cerevisiae deletion strains, locus YNL307C, strain MCK1, active compounds read low 0.981 | S. cerevisiae deletion strains, locus YNL322C, strain KRE1 (second series), active compounds read low 0.995 | S. cerevisiae deletion strains, locus YNL322C, strain KRE1, active compounds read low 1.01 | S. cerevisiae deletion strains, locus YNR049C, strain mso1, active compounds read low 0.998 | S. cerevisiae deletion strains, locus YNR052C, strain pop2, active compounds read low 0.988 | S. cerevisiae deletion strains, locus YOL006C, strain TOP1, active compounds read low 1.07 | S. cerevisiae deletion strains, locus YOL012C, strain htz1 0.858 | S. cerevisiae deletion strains, locus YOL147C, strain pex11, active compounds read low 0.976 | S. cerevisiae deletion strains, locus YOR001W, strain rrp6, active compounds read low 0.989 | S. cerevisiae deletion strains, locus YOR061W, strain CKA2, active compounds read low 1.01 | S. cerevisiae deletion strains, locus YOR069W, strain VPS5, active compounds read low 1 | S. cerevisiae deletion strains, locus YOR070C, strain gyp1, active compounds read low 0.995 | S. cerevisiae deletion strains, locus YOR080W, strain dia2, active compounds read low 0.996 | S. cerevisiae deletion strains, locus YOR083W, strain WHI5, active compounds read low 1 | S. cerevisiae deletion strains, locus YOR106W, strain vam3, active compounds read low 1.01 | S. cerevisiae deletion strains, locus YOR136W, strain idh2, active compounds read low 0.978 | S. cerevisiae deletion strains, locus YOR144C, strain elg1, active compounds read low 0.977 | S. cerevisiae deletion strains, locus YOR184W, strain ser1, active compounds read low 0.993 | S. cerevisiae deletion strains, locus YOR231W, strain MKK1, active compounds read low 1.05 | S. cerevisiae deletion strains, locus YOR265W, strain rbl2, active compounds read low 1.02 | S. cerevisiae deletion strains, locus YOR270C, strain vph1, active compounds read low 1.02 | S. cerevisiae deletion strains, locus YOR290C, strain snf2, active compounds read low 0.981 | S. cerevisiae deletion strains, locus YOR316C, strain cot1, active compounds read low 0.983 | S. cerevisiae deletion strains, locus YPL051W, strain arl3, active compounds read low 1.02 | S. cerevisiae deletion strains, locus YPL055C, strain LGE1, active compounds read low 1.03 | S. cerevisiae deletion strains, locus YPL078C, strain atp4, active compounds read low 0.997 | S. cerevisiae deletion strains, locus YPL106C, strain sse1, active compounds read low 0.982 | S. cerevisiae deletion strains, locus YPL240C, strain hsp82, active compounds read low 0.998 | S. cerevisiae deletion strains, locus YPL241C, strain CIN2, active compounds read low 1 | S. cerevisiae deletion strains, locus YPL256C, strain CLN2, active compounds read low 1.05 | S. cerevisiae deletion strains, locus YPR119W, strain clb2, active compounds read low 0.985 | S. cerevisiae deletion strains, locus YPR141C, strain kar3, active compounds read low 0.989 | S. cerevisiae deletion strains, locus YPR163C, strain tif3, active compounds read low 0.976 | S. cerevisiae deletion strains, locus YPR167C, strain met16, active compounds read low 0.986 | S. cerevisiae deletion strains, strain wtn01, active compounds read low 0.997 | S. cerevisiae strains, strain wild type, active compounds read low 1
